HCV inhibitor: HCV inhibition; Huh7.5.1 HCVcc-Cre infection, luciferase reporter, 44 h; Potency, µM (series often up to 41.8 µM), for the others: at the top dose activity change, negative = inhibition, most hits filed as inhibitors; 340,000 tested, 3.4% active; AID 651820; active = well fitted inhibition curve with a large enough effect; inconclusive = small, poorly fitted or top-dose-only effect, or another doubt; inactive = no such curve, though single readings can be large or run the other way; note: potency is the fitted concentration of half-maximal effect
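Seed cells (1,000/well) for 4 h; treat with compound and infect with HCVcc-Cre, moi about 0.5. Incubate 44 h, then detect luciferase activity.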
HCMV inh: human cytomegalovirus inhibition. HFF cells, HCMV-luciferase reporter, 72 h; active compounds read low. activity change, negative = inhibition, % at 57.5 µM. 410,000 tested, 4.5% active. AID 1259415; in the data active = activity change below about -60%; inconclusive = no clear call, values can overlap the other calls; inactive = above about -39%
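After 16 h attachment at 37C, HFF cells received test compound and HCMV-luciferase (1 PFU/cell); reporter luminescence read 72 h later, data normalized against buffer-only and known inhibitor Salinomycin.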
FMDV antiviral: foot and mouth disease virus antiviral activity | FMDV antiviral cell-based qHTS | Potency, µM (doses to about 57.9 µM), for the others: at the top dose activity change, negative = inhibition, hits mostly inhibitors | 410,000 tested, 1.2% active; calls by dose curve; tested in HEK293T cells; note: read-out not given here; potency is the fitted concentration of half-maximal effect; nearly all actives have a fitted effect of over 45% in size
MARV entry inh: Marburg virus entry inhibition; Potency, µM (series often up to 37.8 µM), without a hit: at the top dose activity change, negative = inhibition, actives largely listed as inhibitors; AID 540276; 300,000 tested, 1.8% active; Marburg virus pseudotyped entry inhibition, cell reporter; calls by dose curve; tested in HEK293 cells; note: potency is the fitted concentration of half-maximal effect
LASV entry inh: inhibitors of Lassa virus binding or cell entry | Lassa virus pseudotype entry inhibition, cell reporter | Potency, µM (series often up to 37.9 µM), for inactives: at the highest dose activity change, negative = inhibition, usual class: inhibitors | 300,000 tested, 1.2% active; calls by dose curve; tested in HEK293 cells; note: potency is the fitted concentration of half-maximal effect; nearly all actives have a fitted effect of over 50% in size
The depositor's hits bear a star; ? = inconclusive; / = no result given; + = active, no number; [ ] = dose if it differs, or a comment. Sampled rows, rich in hits. Any-hit rate of the full collection: about 7.9%. % is set by controls: 0 for no effect and ±100 for the full control effect.

SMILES	HCV inhibitor	HCMV inh	FMDV antiviral	MARV entry inh	LASV entry inh
O=S(=O)(c1ccc(Cl)c(NC(=S)N/N=C/c2ccc(O)cc2)c1)N1CCOCC1	?	-82.6*	?	?	11.6µM*
COc1cc(C)c(CN2CCc3nnc(C(C)NC(=O)c4cc(F)ccc4F)n3CC2)cc1C (stereo not given)	/	/	-15.7%	/	/
Cc1ccccc1Nc1nnc(-c2ccc(C)c(S(=O)(=O)N3CCCCC3)c2)c2ccccc12	/	-63.3*	0.0%	/	?
COCCn1c(=O)[nH]c2cc(C(=O)NCCCN3CCN(c4ccc(F)cc4)CC3)ccc2c1=O	10µM*	5.1	?	-2.9%	5.8%
O=C(Nc1cccc(C(F)(F)F)c1)c1ccco1	10µM*	-14.4	11.6%	2.8%	-34.3%
NC(c1csc(Nc2cnccn2)n1)C1CCCCC1 (stereo not given)	/	-68.4*	0.0%	/	/
Cc1cccc(C(=O)Nc2nc(-c3nnn(-c4cc(C)ccc4C)c3C)ns2)c1	/	-62.3*	?	/	-6.2%[46.1 µM]
CCOC(=O)c1cc(-c2ccc(C)cc2)nn1Cc1ccccc1	/	79.8	51.1%	?	?
Cn1c(=NC(=O)CCl)sc2ccccc21	2µM*	-99.4*	?	?	?
Cc1ccc(CNCc2ccccc2Cl)s1	/	-3.2	10.0%	20.6%[46.1 µM]	27.7%[46.1 µM]
CN(C)S(=O)(=O)c1cccc(NC(=O)c2cccc(NS(=O)(=O)c3ccccc3)c2)c1	12.6µM*	-88.9*	?	?	?
CCOc1ccc(NS(=O)(=O)c2ccc(C(=O)NCc3cccnc3)cc2)cc1	?	-21.8	-21.7%	-13.0%[46.1 µM]	-22.6%
CCC(=O)OCCNc1cc(Sc2nc3ccccc3s2)c2nonc2c1[N+](=O)[O-]	-28.2%	68.6	25.1µM*	?	?
CCCCCCOc1ccc(CN2CCN(CCO)CC2)cc1	10µM*	-36.8	5.3%	?	?
COc1ccc(S(=O)(=O)NN(C)C)cc1N(C)S(=O)(=O)c1ccc(Cl)cc1	5.2%	-63.8*	-6.6%	24.1%	7.5%
Cc1nn2c(NCc3ccccn3)cc(C(C)(C)C)nc2c1-c1ccccc1	2.51µM*	-97.0*	?	/	/
Cc1ccc2[nH]c(=O)c(CN(CCN3CCOCC3)C(=O)Nc3ccc(F)cc3)cc2c1	5.0%	-20.1	0.0%	-9.7%	-0.7%
CCOc1ccccc1NC(=O)CCS(=O)(=O)c1ccc2c(c1)CCN2C(C)=O	22.5%	-26.7	-1.3%	/	/
CC=C[C@@H]1Oc2ccc(OC)cc2N2C(=O)[C@H](C)[C@@H](OCOC)[C@H]12	/	/	/	-22.7%[14.2 µM]	/
Cc1cccc2cc(/C=N/NC(=O)[C@H]3C[C@@H]3c3ccccc3)c(Cl)nc12	-8.0%	-29.0	-0.1%	8.3%[46.1 µM]	?
CN(CCNC(=O)c1ccc(/C=N\O)nc1)Cc1ccccc1	/	/	/	9.3%	/
NS(=O)(=O)c1ccc(Nc2nc(-c3cccnc3)cs2)cc1	12.6µM*	-22.9	-23.5%	?	3.0%
O=C(NCc1ccc2c(c1)CCN2C(=O)c1ccccc1)c1ccc(Br)o1	/	-11.5	-26.5%	/	-28.5%[46.1 µM]
O=C(Cn1cc(COc2ccc([N+](=O)[O-])cc2)nn1)c1ccc(O)cc1	/	/	/	/	5.2%[46.1 µM]
Cc1c(C)n(Cc2ccccc2)c2ccc(C(=O)NCc3ccccc3F)cc12	/	+	16.7%	/	-28.8%[46.1 µM]
SMILES	HCV inhibitor	HCMV inh	FMDV antiviral	MARV entry inh	LASV entry inh
COc1ccc(OC)c(NC(=O)c2nc(S(=O)(=O)Cc3ccccc3)ncc2Cl)c1	?	-99.3*	7.08µM*	?	?
Cc1cccn2c(=O)c3cc(C#N)c(=NC(=O)c4ccccc4)n(Cc4ccco4)c3nc12	3.98µM*	1.1	-29.2%	?	?
CCC(=O)/C=C1/Sc2ccc(OC)cc2N1CCO	-3.4%	?	-21.3%	-10.1%[46.1 µM]	11.7%
Clc1ccc(-c2ccc(C=Nc3ccc(N4CCOCC4)cc3)o2)c(Cl)c1	5.5%	-25.7	5.6%	-0.1%[46.1 µM]	-12.7%[46.1 µM]
CCN(c1ccc(Cl)cc1)S(=O)(=O)c1nnc(NC(=O)c2ccccc2C)s1	/	26.5	-23.5%	/	?
COc1ccc(S(=O)(=O)Nc2ccc(C)cc2)cc1N(C)S(=O)(=O)c1ccc(Cl)cc1	8.91µM*	-99.0*	/	?	?
O=[N+]([O-])c1ccc(C(O)CN2CCOCC2)cc1 (stereo not given)	7.8%	30.0	-2.9%	14.9%[46.1 µM]	4.0%
Cc1ccc2nc(-c3ccncc3)cc(-c3ccccc3)c2c1	11.2µM*	5.9	0.0%	13µM*	-1.5%
COc1ccc(C(=O)N2CCc3cc4c(cc3C2C)OCCCO4)cc1 (stereo not given)	1.58µM*	-8.4	?	/	/
COc1cccc(NC(=O)N(Cc2cn(C)c3ccccc23)C2CCCCC2)c1	/	-103.9*	18.9%	2.4%[46.1 µM]	?
Cc1nc2ccccc2c2c(N)c3ccccc3n12	-29.5%	-62.6*	-21.4%	-20.9%[46.1 µM]	-4.1%
COc1ccc(CCNC(=O)/C=C\c2ccccc2)cc1OC	-5.2%	?	0.0%	0.2%	1.4%
O=S(=O)(CC(CN1CCCCC1)N1CCCCC1)c1ccccc1 (stereo not given)	?	-98.6*	35.5µM*	/	/
CCOC(=O)C(=CNc1ccc(N2CCCCC2)c(S(=O)(=O)Nc2ccccc2OC)c1)C(=O)OCC	?	-5.9	56.4%	?	-4.4%
CCOC(=O)c1c(NC(=O)c2ccccc2Cl)sc2c1CCc1ccccc1-2	7.94µM*	?	?	11.6%	-9.7%
COc1ccc(CNS(=O)(=O)NCc2ccc(C)cc2)cc1	9.7%	-27.7	10.6%	19.8%[46.1 µM]	6.9%[46.1 µM]
Cc1c(Nc2cc(Cl)c3nonc3c2[N+](=O)[O-])c(=O)n(-c2ccccc2)n1C	3.98µM*	89.1	14.1µM*	?	?
Cc1c(NS(=O)(=O)c2ccc3c(c2)OCCO3)cccc1-c1nc2cccnc2s1	12.6µM*	-39.5	?	0.5%	/
O=C(c1ccco1)N1CCN(C(=O)c2cnn3c2NC(c2cccs2)CC3C(F)(F)F)CC1 (stereo not given)	0.5%	2.4	-21.8%	-1.2%	-2.4%
Cc1nn2c(=O)cc(COC(=O)c3cccc(NC(=O)COc4ccccc4C)c3)nc2s1	/	?	2.82µM*	/	26.3%[46.1 µM]
CCOc1ccccc1OCC(=O)Nc1ccc2[nH]c(=O)[nH]c2c1	12.6µM*	-18.3	-11.1%	/	/
COc1ccc(CCNC(=O)c2cc3c(=O)n4ccccc4nc3n(CC3CCCO3)c2=N)cc1OC (stereo not given)	8.91µM*	17.3	-22.7%	/	/
COc1ccc(-n2nc(C(=O)Nc3nc4ccc(OC)cc4s3)c3ccccc3c2=O)c(OC)c1	0.2%	/	/	3.0%	5.3%
Oc1ccc(CN2CCC(Cc3ccccc3)CC2)c2cccnc12	?	-101.0*	?	?	2.82µM*
Cc1cc(C)c(NC(=O)CN2C(=O)CCSc3ccc(S(=O)(=O)N4CCCC4)cc32)c(C)c1	/	?	-2.5%	/	-9.8%[46.1 µM]

Bioassay records (PubChem)
